Among the data in the OligoGym collection are sensor-assay potency score (higher = more potent) values, retold here.

Some targets named below: YPEL3; YJEFN3; YIPF6; YWHAG; YARS; ZBTB8A; ZBTB5; ZBTB24; ZBTB39.
What all share (assay): pooled miR-30 sensor sort-seq; sequence = guide strand
Common to all, as to settings: shRNA
Note: reference of the scale not given here.

In turn, TTGAGTTCAATGATGTACTTCC registered a sensor-assay potency score (higher = more potent) in the assay with YPEL3 of 0.797.

ATAGGCTTCGTTAATGAGCTGC: the sensor-assay potency score (higher = more potent) with YJEFN3 was 0.277.

As to TTTTAGATCACGCATGATGGTA, the sensor-assay potency score (higher = more potent) with YIPF6 is -0.619.

On to TTCCCCTCTTTGTACTTCTGGC, for which the sensor-assay potency score (higher = more potent) in the assay with YPEL3 was -0.928.

With TTGAGGGTGATGGTAACTGCAC, the sensor-assay potency score (higher = more potent) with YIPF6 is -0.917.

As to TAGCATGACCGCACAGCTCCAC, the sensor-assay potency score (higher = more potent) in the assay with YJEFN3 was -0.593.

In the assay with YIPF6, TAAACAGCTAGGGCTCTGCGGT returned a sensor-assay potency score (higher = more potent) of -0.877.

Sequence TAAACCATAAGGATGAATGAGA registered a sensor-assay potency score (higher = more potent) in the assay with YWHAG of -0.514.

In the assay with YPEL3, TATACCTCCGGTGACAATCATC had a sensor-assay potency score (higher = more potent) of -1.49.

ATGACCGCACAGCTCCACGAGC registered a sensor-assay potency score (higher = more potent) in the assay with YJEFN3 of -1.82.

For TTGTGAGATGGATATATCTGAA, the sensor-assay potency score (higher = more potent) with YIPF6 is -0.839.

Regarding TTCGCTGTAGGCCTTCTCGGAG, the sensor-assay potency score (higher = more potent) with YWHAG was -0.969.

TTGGAGATGAGGTCGTCGTGGT displayed a sensor-assay potency score (higher = more potent) with YPEL3 of 0.122.

As to TCACTATCTGCAGAGTCTCTTT, the sensor-assay potency score (higher = more potent) with YIPF6 is -0.696.

The sequence TTTAGATCACGCATGATGGTAT yielded a sensor-assay potency score (higher = more potent) in the assay with YIPF6 of 0.00293.

In the assay with YARS, TCGTAGGATCACAAACTCGGAC showed a sensor-assay potency score (higher = more potent) of -0.717.

ACAATCATCCAAGTAGGCCTGA: the sensor-assay potency score (higher = more potent) with YPEL3 was 0.225.

In the assay with YJEFN3, TGTCCATCTTCTCGCACTGGGT returned a sensor-assay potency score (higher = more potent) of -1.09.

For the sequence TCCATCTTCTCGCACTGGGTGG, the sensor-assay potency score (higher = more potent) with YJEFN3 was -1.52.

In the assay with YIPF6, TATCTGCAGAGTCTCTTTGCAG yielded a sensor-assay potency score (higher = more potent) of -1.39.

In the assay with YJEFN3, TCATCGGGCACGAACCTGCCGG had a sensor-assay potency score (higher = more potent) of -1.06.

Sequence ATGGACAGCAGCTTGAGCGTGG had a sensor-assay potency score (higher = more potent) in the assay with YJEFN3 of 0.0409.

The sequence TTCTACAATCTCCACATAGGAT yielded a sensor-assay potency score (higher = more potent) with ZBTB8A of -0.772.

TAATCTGTCGTCGAAAACGGTA: in the assay with ZBTB5, the sensor-assay potency score (higher = more potent) was -0.933.

The sequence TTAGGGATAACAACCACTGGGG had a sensor-assay potency score (higher = more potent) in the assay with ZBTB24 of -0.555.

As to TCACAAAATACATCTTGCCTGC, the sensor-assay potency score (higher = more potent) with ZBTB8A is -0.43.

TTACAAACTACTTTCTGACTGC displayed a sensor-assay potency score (higher = more potent) with ZBTB5 of 0.686.

In the assay with ZBTB24, TGTAGCTGAAGAATATTCCTGA returned a sensor-assay potency score (higher = more potent) of 0.823.

In the assay with ZBTB8A, TAGCGAATAATACATTTCGATG came in with a sensor-assay potency score (higher = more potent) of -1.75.

Turning to TTAGTTTCACACATGTCGCAGG, the sensor-assay potency score (higher = more potent) in the assay with ZBTB39 is -0.128.
